Measurements reported in PubChem BioAssay (NCI).
This is part of a sample that, as a whole, favours compounds with a hit. Of some 79,000 tested, about 15% had one in any assay. Unmarked numbers belong to inactive results. Calls of active or inactive are those of the source. Cut-off read from the data, not from the text of the source: active = growth inhibition above about 70%; inactive = the rest.

How the values were obtained:
[1] = NCI Yeast Anticancer Drug Screen. Data for the rad50 strain (AID 155);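 note: 0% = growth of vehicle-only cultures of the same strain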; conditions: S. cerevisiae rad50 strain growth inhibition, stronger effect = higher value
Summary of the method: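 Cells are treated with compound, grown, and their growth is then scored against vehicle-only cultures of the same repair-deficient yeast strain.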

[2] = NCI Yeast Anticancer Drug Screen. Data for the mec2-1 strain (AID 157); conditions: S. cerevisiae mec2-1 strain, stronger effect = higher value
Summary of the method: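 Using mec2-1 yeast: add compound, measure growth, express inhibition versus vehicle-treated cultures.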

[3] = NCI Yeast Anticancer Drug Screen. Data for the sgs1 mgt1 strain (AID 161);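 note: 0% = growth of cultures given vehicle only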; conditions: S. cerevisiae sgs1 mgt1 strain, stronger effect = higher value
Summary of the method: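 Compounds are added to genetically altered yeast, and growth is compared with cultures given vehicle alone to give percent inhibition.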

[4] = NCI Yeast Anticancer Drug Screen. Data for the cln2 rad14 strain (AID 165);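 note: 0% = growth equal to vehicle treated cultures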; conditions: S. cerevisiae cln2 rad14 strain, stronger effect = higher value
Summary of the method: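 Yeast strain cln2 rad14, bearing defects in cell cycle control and DNA repair, serves as the test system; values reflect growth inhibition compared with vehicle.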

[5] = NCI Yeast Anticancer Drug Screen. Data for the bub3 strain (AID 167); conditions: S. cerevisiae bub3 mutant strain, stronger effect = higher value
Summary of the method: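 Part of a panel of yeast mutants defective in DNA damage repair or cell cycle regulation. Each strain is grown with compound, and inhibition is calculated relative to solvent-treated cultures.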

[6] = NCI Yeast Anticancer Drug Screen. Data for the mlh1 rad18 strain (AID 175); conditions: S. cerevisiae mlh1 rad18 strain growth inhibition, stronger effect = higher value
Summary of the method: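 Steps: expose repair-defective yeast to compound; measure growth; express inhibition against vehicle-treated controls.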

[7] = at 5.0 µM (retest, dose inferred, filed as 0.5)
[8] = at 50.0 µM (retest, dose inferred, filed as 5.0)

Compound	growth inhibition [1, 7]	growth inhibition [1, 8]	growth inhibition ([1]; at 50.0 µM)	growth inhibition [2, 7]	growth inhibition [2, 8]	growth inhibition ([2]; at 50.0 µM)	growth inhibition [3, 7]	growth inhibition [3, 8]	growth inhibition ([3]; at 50.0 µM)	growth inhibition [4, 7]	growth inhibition [4, 8]	growth inhibition ([4]; at 50.0 µM)	growth inhibition [5, 7]	growth inhibition [5, 8]	growth inhibition ([5]; at 50.0 µM)	growth inhibition [6, 7]	growth inhibition [6, 8]	growth inhibition ([6]; at 50.0 µM)
CCOC(=O)C1(C#N)C(c2ccccc2)C1(C#N)C#N (stereo not drawn)	18%	85% (active)	97.9% (active)	29%	96% (active)	99.3% (active)	31%	34%	98.5% (active)	9%	76% (active)	97.8% (active)	14%	92% (active)	97.4% (active)	42%	98% (active)	98.8% (active)
Cc1csc2[n+]1C(=O)/C(=C\c1ccc([N+](=O)[O-])cc1)S2	30%	74% (active)	69.6%	21%	71% (active)	56.2%	32%	80% (active)	50.3%	7%	67%	57.5%	26%	76% (active)	46.9%	24%	82% (active)	78.3% (active)
Clc1ccccc1C=Nc1cccc2ccccc12	-10%	-24%	22.4%	-14%	-17%	32.4%	-9%	-1%	27.1%	18%	8%	13.9%	13%	-3%	35.8%	-33%	-54%	23.4%
O=S1(=O)c2ccccc2C(O)(c2ccccc2)c2cc3ccccc3n21 (stereo not drawn)	9%	95% (active)	95.8% (active)	9%	96% (active)	95.5% (active)	12%	97% (active)	94.2% (active)	9%	95% (active)	94.9% (active)	5%	96% (active)	94.3% (active)	8%	95% (active)	95.5% (active)
O=C(O)C1C(c2ccccc2)=C1c1ccccc1	-7%	22%	73.8% (active)	0%	7%	56.4%	10%	41%	59.6%	-44%	-3%	57.8%	-22%	7%	39.2%	-12%	12%	46.5%
COc1ccc(C(=O)C(C(c2ccccc2)N2CCc3ccccc3C2)N2CCc3ccccc3C2)cc1 (stereo not drawn)	3%	22%	27.4%	-2%	2%	15.2%	0%	-6%	12.2%	2%	-27%	26.9%	-3%	4%	78.3% (active)	-1%	6%	27.6%
COc1ccc(C(C)=O)c(OC(=O)c2ccccc2)c1OC(=O)c1ccccc1	-22%	9%	5.05%	-1%	7%	10.2%	-21%	-10%	-12.1%	2%	11%	-3%	-10%	-1%	1.15%	-1%	4%	-0.9%
CC(C)=CCC/C(C)=C/CC/C(C)=C/CSc1ccccc1C(=O)O	22%	17%	76.3% (active)	10%	14%	75.8% (active)	14%	10%	54.5%	8%	20%	10.2%	18%	19%	62.2%	22%	18%	41.5%
C=C1CC2(CCS(=O)(=O)c3ccccc32)OC1=O (stereo not drawn)	2%	27%	25.6%	5%	35%	60.6%	7%	37%	69%	6%	15%	36.6%	2%	47%	46.6%	2%	49%	48.9%
C1=C(c2ccccc2)OC(c2ccccc2)=C[P+]1(c1ccccc1)c1ccccc1	96% (active)	98% (active)	92.1% (active)	98% (active)	99% (active)	90.8% (active)	99% (active)	99% (active)	91% (active)	93% (active)	99% (active)	86.8% (active)	97% (active)	99% (active)	93% (active)	95% (active)	98% (active)	92.7% (active)
CC(=O)OCc1cc(=O)n(C)c2c3c4c(cc12)c(C)cc(=O)n4CO3	87% (active)	99% (active)	85.6% (active)	69%	99% (active)	88.5% (active)	83% (active)	99% (active)	91.2% (active)	79% (active)	97% (active)	87.4% (active)	86% (active)	97% (active)	83.8% (active)	91% (active)	99% (active)	89.9% (active)
COc1ccccc1NC(=O)C1=CNC(C)=C(C(=O)Nc2ccccc2OC)C1/C=C/c1ccccc1 (stereo not drawn)	1%	18%	43.5%	-4%	1%	-0.75%	1%	17%	-1.95%	-1%	-8%	-6.3%	-2%	-8%	-1.9%	-1%	7%	15.3%
CCC[N+]1=C(/C=C/c2ccc3cccnc3c2O)C(C)(C)c2ccccc21	0%	98% (active)	98.8% (active)	0%	98% (active)	99% (active)	10%	98% (active)	54%	-15%	98% (active)	98.9% (active)	4%	98% (active)	98.8% (active)	25%	98% (active)	97.8% (active)
O=C(OCc1ccccc1)c1ccc(O)cc1	6%	79% (active)	96.8% (active)	-1%	85% (active)	98.3% (active)	1%	64%	98.5% (active)	2%	39%	85.8% (active)	9%	91% (active)	97.8% (active)	2%	88% (active)	99% (active)
COc1ccc(C2=C(Cl)C(=O)N(c3ccc(C)cc3)C(=O)C2(Cl)Cl)cc1	14%	59%	83.3% (active)	-2%	36%	96.8% (active)	24%	83% (active)	94.2% (active)	1%	19%	54.3%	-7%	22%	76.3% (active)	12%	33%	94% (active)
Cc1sc(N=Nc2c(O)[nH]c3ccccc23)nc1-c1ccccc1	20%	31%	-2%	16%	27%	-2.15%	17%	30%	19.9%	14%	19%	13.7%	24%	60%	-20.1%	11%	39%	-26.4%
CCCCCCCCCCN1CCN(C(=O)OCC)CC1	51%	68%	95% (active)	54%	77% (active)	72.2% (active)	67%	97% (active)	94.7% (active)	58%	67%	90.7% (active)	62%	80% (active)	95.8% (active)	79% (active)	91% (active)	89.2% (active)
CN(C)CC1CCc2ccc3ccccc3c2C1=O (stereo not drawn)	9%	34%	25.9%	-13%	27%	31.6%	16%	48%	56.4%	6%	29%	7.95%	10%	63%	48.8%	29%	65%	15.4%
Clc1nc2cc3nc(Cl)c(Cl)nc3cc2nc1Cl	18%	71% (active)	21.2%	24%	93% (active)	16.3%	14%	24%	36.4%	26%	23%	30.1%	17%	30%	15.6%	29%	91% (active)	-1.2%
CCc1ccccc1SC(C)=O	6%	55%	29.9%	13%	70% (active)	62%	3%	42%	44.5%	11%	69%	59.9%	7%	77% (active)	80.9% (active)	1%	60%	65.3%
CCCCOC(=O)C(=O)/C(=C/N1C(=O)/C(=C/C(C)=C/c2ccccc2)SC1=S)C(=O)C=C(C)C	0%	8%	39.7%	-13%	10%	63.4%	-10%	5%	50.5%	-25%	11%	46.8%	-10%	26%	68%	1%	14%	71.1% (active)
N#CC(O)C(Br)(Br)Br (stereo not drawn)	-3%	61%	82.7% (active)	-3%	38%	74.3% (active)	-4%	46%	83.3% (active)	6%	18%	21.9%	-1%	69%	84.7% (active)	1%	72% (active)	86% (active)
CCCCCCCCCCCCCC(=O)OCCCC1CCCO1 (stereo not drawn)	-2%	-2%	8.55%	-2%	2%	-13.8%	-1%	4%	13.2%	7%	7%	53.6%	-2%	-3%	11.3%	11%	0%	-38.2%
Cc1noc(NS(=O)(=O)c2ccc(N=Nc3cc(N=Nc4ccc(S(=O)(=O)Nc5onc(C)c5C)cc4)c4c(NC(=O)C(Cl)Cl)cccc4c3O)cc2)c1C (tested in a mixture with another compound)	96% (active)	61%	73% (active)	97% (active)	57%	74.5% (active)	95% (active)	63%	75% (active)	96% (active)	65%	63.4%	95% (active)	56%	49.1%	88% (active)	43%	59.2%
S=C(Nc1ccc(Cl)c(Cl)c1)SC1CCCCC1	17%	96% (active)	47.2%	11%	97% (active)	64.2%	11%	98% (active)	87.1% (active)	-1%	95% (active)	87.5% (active)	17%	96% (active)	83.3% (active)	20%	96% (active)	90% (active)
C=C1C(=O)C23OC2C1CCC(=O)C1(C)CC[C@H](OC(C)=O)C(C)(C)[C@H]1CC3O (stereo partly drawn)	86% (active)	79% (active)	99.2% (active)	92% (active)	31%	100% (active)	92% (active)	42%	99.5% (active)	71% (active)	16%	99.2% (active)	92% (active)	27%	99.2% (active)	92% (active)	38%	99% (active)
